Where a name gives a salt, the structure may show the parent alone.
Test system: Drosophila S2 cl14 SmoIP sensor cells
Assay: normalized SmoIP GFP fluorescence (untreated unstimulated = 0%, untreated Hh-stimulated = 100%); higher = more Smo activation sensor fluorescence
Conditions: compound concentration: 2 uM, 24 h
[1] = stimulation: Hh conditioned medium (+Hh)
[2] = stimulation: mock conditioned medium (-Hh)
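Further: flow cytometry read-out as median GFP intensity of gated cells, compounds added 30 min before Hh-conditioned or mock medium, mock-treated cells serving as unstimulated baseline.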

CCN(CC)CCCCNc1ncc2cc(-c3cc(OC)cc(OC)c3)c(NC(=O)NC(C)(C)C)nc2n1
normalized SmoIP GFP fluorescence [1]: 123%
normalized SmoIP GFP fluorescence [2]: 8.79%

Nc1cccc2c1C(=O)N(C1CCC(=O)NC1=O)C2=O (centres undefined) [Pomalidomide(CC-4047)]
normalized SmoIP GFP fluorescence [1]: 103%
normalized SmoIP GFP fluorescence [2]: 10.4%

COC(=O)[C@H](c1ccccc1Cl)N1CCc2sccc2C1 [Clopidogrel-bisulfate]
normalized SmoIP GFP fluorescence [1]: 113%
normalized SmoIP GFP fluorescence [2]: 2.97%

c1cncc(CN2CCC(n3ncc4c(N5CCOCC5)nc(-c5ccc6[nH]ccc6c5)nc43)CC2)c1
normalized SmoIP GFP fluorescence [1]: 104%
normalized SmoIP GFP fluorescence [2]: -4.53%

CN1[C@@H]2CC[C@H]1C[C@@H](OC(c1ccccc1)c1ccccc1)C2 [benztropine-mesylate]
normalized SmoIP GFP fluorescence [1]: 113%
normalized SmoIP GFP fluorescence [2]: -0.662%

CN1CCN(S(=O)(=O)c2ccc(-c3cnc(N)c(C(=O)Nc4cccnc4)n3)cc2)CC1
normalized SmoIP GFP fluorescence [1]: 112%
normalized SmoIP GFP fluorescence [2]: 1.21%

Cc1csc(-c2nnc(Nc3ccc(Oc4ncccc4-c4ccnc(N)n4)cc3)c3ccccc23)c1
normalized SmoIP GFP fluorescence [1]: 102%
normalized SmoIP GFP fluorescence [2]: -0.747%

CCOc1cc2ncc(C#N)c(Nc3ccc(F)c(Cl)c3)c2cc1NC(=O)/C=C/CN(C)C [Pelitinib]
normalized SmoIP GFP fluorescence [1]: 197%
normalized SmoIP GFP fluorescence [2]: 9.86%

CN(C)C(=O)C(CCN1CCC(O)(c2ccc(Cl)cc2)CC1)(c1ccccc1)c1ccccc1 [Loperamide-hydrochloride]
normalized SmoIP GFP fluorescence [1]: 106%
normalized SmoIP GFP fluorescence [2]: 7.46%

CNC(=O)c1ccc(N2C(=S)N(c3cnc(C#N)c(C(F)(F)F)c3)C(=O)C23CCC3)cc1F
normalized SmoIP GFP fluorescence [1]: 105%
normalized SmoIP GFP fluorescence [2]: -0.0369%

COc1cc2ncnc(Nc3cccc(Cl)c3)c2cc1OC [ag-1478-tyrphostin-ag-1478]
normalized SmoIP GFP fluorescence [1]: 157%
normalized SmoIP GFP fluorescence [2]: -12.9%

Nc1nc(CC(=O)Nc2ccc(CCNC[C@H](O)c3ccccc3)cc2)cs1 [mirabegron-ym178]
normalized SmoIP GFP fluorescence [1]: 108%
normalized SmoIP GFP fluorescence [2]: -5.15%

Cc1c(NC(=O)OC[C@@H]2COCCN2)cn2ncnc(Nc3ccc4c(cnn4Cc4cccc(F)c4)c3)c12
normalized SmoIP GFP fluorescence [1]: 128%
normalized SmoIP GFP fluorescence [2]: 16.5%

O=C(O)c1ccc(N2C(=O)/C(=C\c3ccc(-c4ccc([N+](=O)[O-])cc4)o3)C=C2c2ccccc2)cc1 [4e1rcat]
normalized SmoIP GFP fluorescence [1]: 105%
normalized SmoIP GFP fluorescence [2]: -0.265%

Cc1c(Nc2ncccc2C(=O)O)cccc1C(F)(F)F [flunixin-meglumin]
normalized SmoIP GFP fluorescence [1]: 123%
normalized SmoIP GFP fluorescence [2]: -12.6%

Cc1c(OCC(F)(F)F)ccnc1C[S+]([O-])c1nc2ccccc2[nH]1 (centres undefined) [Lansoprazole]
normalized SmoIP GFP fluorescence [1]: 104%
normalized SmoIP GFP fluorescence [2]: -1.13%

COc1cc(OC)c(/C=C/S(=O)(=O)Cc2ccc(OC)c(NCC(=O)O)c2)c(OC)c1
normalized SmoIP GFP fluorescence [1]: 79.7%
normalized SmoIP GFP fluorescence [2]: -1.34%

CS(=O)(=O)N1CCc2c(-c3cnc(N)nc3)nc(N3CCOCC3)nc21
normalized SmoIP GFP fluorescence [1]: 134%
normalized SmoIP GFP fluorescence [2]: -15.8%

CCN1CCN(c2ccc(Nc3cc(N(C)C(=O)Nc4c(Cl)c(OC)cc(OC)c4Cl)ncn3)cc2)CC1
normalized SmoIP GFP fluorescence [1]: 111%
normalized SmoIP GFP fluorescence [2]: -12.7%

O=C(Nc1ccccc1)Nc1ccc(-c2ccc(C(=O)[C@@H]3CCC[C@H]3C(=O)O)cc2)cc1
normalized SmoIP GFP fluorescence [1]: 128%
normalized SmoIP GFP fluorescence [2]: -11%

CC(C)c1nc(CN(C)C(=O)N[C@@H](CCN2CCOCC2)C(=O)N[C@H](CC[C@H](Cc2ccccc2)NC(=O)OCc2cncs2)Cc2ccccc2)cs1 [cobicistat-gs-9350]
normalized SmoIP GFP fluorescence [1]: 113%
normalized SmoIP GFP fluorescence [2]: 0.474%

CNCc1ccc(-c2cc(-c3nc(-c4ccc(S(=O)(=O)C(C)C)cc4)cnc3N)on2)cc1
normalized SmoIP GFP fluorescence [1]: 123%
normalized SmoIP GFP fluorescence [2]: 28.9%

Cc1cc(N2CCOCC2)ccc1Nc1nc(NC2CCCCC2)c2[nH]cnc2n1
normalized SmoIP GFP fluorescence [1]: 93.8%
normalized SmoIP GFP fluorescence [2]: -2.64%

C[C@H](Nc1ncnc2nc[nH]c12)c1cc2cccc(Cl)c2c(=O)n1-c1ccccc1
normalized SmoIP GFP fluorescence [1]: 98%
normalized SmoIP GFP fluorescence [2]: -4.24%

CCNC(=O)Nc1ccc(-c2nc3c(c(N4CCOC[C@@H]4C)n2)CCN(C2COC2)C3)cc1
normalized SmoIP GFP fluorescence [1]: 93.3%
normalized SmoIP GFP fluorescence [2]: -0.151%

O=C(NS(=O)(=O)c1ccc(Br)s1)c1ccc(Cl)cc1Cl [tasisulam]
normalized SmoIP GFP fluorescence [1]: 104%
normalized SmoIP GFP fluorescence [2]: -4.01%

CC(C)c1cc(C(C)C)c(CC(=O)NS(=O)(=O)Oc2c(C(C)C)cccc2C(C)C)c(C(C)C)c1 [Avasimibe(CI-1011)]
normalized SmoIP GFP fluorescence [1]: 111%
normalized SmoIP GFP fluorescence [2]: -15.8%

CC(=O)NS(=O)(=O)c1ccc(N)cc1 [sulfacetamide-sodium]
normalized SmoIP GFP fluorescence [1]: 103%
normalized SmoIP GFP fluorescence [2]: -5.72%

NCCCCCNCC12CC3CC(CC(C3)C1)C2 [iem-1754-dihydrobromide]
normalized SmoIP GFP fluorescence [1]: 102%
normalized SmoIP GFP fluorescence [2]: -2.31%

CN1CCN(C2=Nc3cc(Cl)ccc3Nc3ccccc32)CC1 [Clozapine(Clozaril)]
normalized SmoIP GFP fluorescence [1]: 119%
normalized SmoIP GFP fluorescence [2]: 0.154%

Cc1[nH]nc2ccc(-c3cncc(OC[C@@H](N)Cc4ccccc4)c3)cc12
normalized SmoIP GFP fluorescence [1]: 134%
normalized SmoIP GFP fluorescence [2]: 8.54%

NC(=O)c1noc([C@H](CCCC2CCCCC2)CC(=O)NO)n1
normalized SmoIP GFP fluorescence [1]: 126%
normalized SmoIP GFP fluorescence [2]: -6.97%

— the supplement of paper PMC5662767
